Results as given in PubChem BioAssay (NCI).
About 83,000 compounds went through this panel and 20% of them were active in at least one assay; those are over-represented in the sample as a whole.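 Single-concentration screen, 48 h exposure, 96-well plates. Endpoint: percent growth. Below 10 = active.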 Values without a mark were called inactive. The source made the active and inactive calls.

Assays:
Assay in all cases: NCI-60 one-dose screen, 48 h (100 = growth as untreated, 0 = no growth, -100 = all killed)
Details in all cases: 10 µM unless noted
[1] = test system: NCI-H23 lung
[2] = test system: NCI-H226 lung
[3] = test system: NCI-H322M lung
[4] = test system: HOP-62 NSCLC
[5] = test system: NCI-H460 lung
[6] = test system: HOP-92 NSCLC
[7] = test system: A549/ATCC NSCLC
[8] = test system: 786-0 renal
[9] = test system: COLO 205 colon

Compound: C/C(=C\CCc1ccsc1)CC/C=C(\C)CCCN1CCSCC1
- growth [1]: 89.6%
- growth [2]: 91.3%
- growth [3]: 78.3%
- growth [4]: 99%
- growth [5]: 76.9%
- growth [6]: 73.3%
- growth [7]: 67.5%
- growth [8]: 102%
- growth [9]: 85.6%

Compound: O=C1CNc2cc(Cl)ccc2N1
- growth [1]: 96.7%
- growth [2]: 103%
- growth [3]: 106%
- growth [4]: 99.2%
- growth [5]: 109%
- growth [6]: 102%
- growth [7]: 113%
- growth [8]: 109%
- growth [9]: 106%

Compound: COc1ccc2nc(-c3ccc(Cl)cc3)cc(-c3nnc(SCC(=O)Nc4ccc(C(C)=O)cc4)n3-c3ccccc3)c2c1
- growth [1]: 100%
- growth [2]: 99.1%
- growth [3]: 91.5%
- growth [4]: 100%
- growth [5]: 102%
- growth [6]: 111%
- growth [7]: 93.2%
- growth [8]: 91.4%
- growth [9]: 101%

Compound: CCOC(=O)/C=C1/SC(=Nc2ccc(C#N)cc2)N(Cc2ccco2)C1=O
- growth [1]: 70.6%
- growth [2]: 70.3%
- growth [3]: 95.5%
- growth [4]: 60.3%
- growth [5]: 38.9%
- growth [6]: 37.2%
- growth [7]: 67.2%
- growth [8]: 34.6%
- growth [9]: 50.2%

Compound: CC(=O)Nc1c(Cl)cc2c(c1Cl)Cc1ccccc1-2
- growth [1]: 91.5%
- growth [2]: 90.7%
- growth [3]: 106%
- growth [4]: 107%
- growth [5]: 104%
- growth [6]: 87.7%
- growth [7]: 92.1%
- growth [8]: 108%
- growth [9]: 112%

Compound: O=C1NC(=S)S/C1=C\c1cc(Br)ccc1O
- growth [1]: 84.7%
- growth [2]: 91.4%
- growth [3]: 92.3%
- growth [4]: 81.6%
- growth [5]: 102%
- growth [6]: 75.7%
- growth [7]: 107%
- growth [8]: 109%
- growth [9]: 95%

Compound: Cc1ccc(-c2c3c(N)c4c(nc3nc3c2c(C)nn3-c2ccccc2)CCC4)cc1
- growth [1]: 66.8%
- growth [2]: 92.6%
- growth [3]: 89.1%
- growth [4]: 95.7%
- growth [5]: 5% (active)
- growth [6]: 77.9%
- growth [7]: 32.9%
- growth [8]: 28%
- growth [9]: -74.4% (active)

Compound: COc1cc(C2CC(C3C(=O)N(C)C(=O)N(C)C3=O)=NN2c2cc(Cl)cc(Cl)c2)cc(OC)c1OC (stereo not drawn)
- growth [1]: 93.5%
- growth [2]: 85%
- growth [3]: 104%
- growth [4]: 89.7%
- growth [5]: 94.5%
- growth [6]: 88.5%
- growth [7]: 78.2%
- growth [8]: 99.6%
- growth [9]: 99.7%

Compound: Cc1sc2nc(N3CCCCC3)[nH]c(=O)c2c1C
- growth [1]: 95.8%
- growth [2]: 88%
- growth [3]: 102%
- growth [4]: 93.3%
- growth [5]: 101%
- growth [6]: 93.8%
- growth [7]: 83.2%
- growth [8]: 94.1%
- growth [9]: 100%

Compound: CCCCCCCCCCCCCCCCNC(=O)Nc1ccc2ccccc2c1
- growth [1]: 103%
- growth [2]: 108%
- growth [3]: 110%
- growth [4]: 105%
- growth [5]: 99.2%
- growth [6]: 74.5%
- growth [7]: 107%
- growth [8]: 104%
- growth [9]: 103%

Compound: COC(=O)[C@H](Cc1cn(C)cn1)NC(=O)[C@@H](NC(=O)Nc1cc(C(F)(F)F)cc(C(F)(F)F)c1)C(C)C
- growth [1]: -77.2% [100 µM] (active)
- growth [2]: -52.3% [100 µM] (active)
- growth [3]: -90.4% [100 µM] (active)
- growth [4]: -98.6% [100 µM] (active)
- growth [5]: -45.9% [100 µM] (active)
- growth [6]: -96.6% [100 µM] (active)
- growth [7]: -73% [100 µM] (active)
- growth [8]: -90.6% [100 µM] (active)
- growth [9]: -94.4% [100 µM] (active)

Compound: BrC1CC(Br)c2c1c1c(c3c2C(Br)CC3Br)C(Br)CC1Br (stereo not drawn)
- growth [1]: 99.7%
- growth [2]: 101%
- growth [3]: 97.7%
- growth [4]: 103%
- growth [5]: 93.4%
- growth [6]: 89.9%
- growth [8]: 116%

Compound: Cc1cc(Cl)ccc1Nc1nc(C(F)(F)F)ccc1C(=O)N/N=C/c1ccc(Cl)cc1
- growth [1]: 5.4% (active)
- growth [2]: 7.79% (active)
- growth [3]: -1.86% (active)
- growth [4]: -61.2% (active)
- growth [5]: -5.33% (active)
- growth [6]: -24.1% (active)
- growth [8]: -45% (active)

Compound: O=C1N=C(N2CCOCC2)S/C1=C\c1cn(-c2ccccc2)nc1-c1ccccc1
- growth [1]: 95.2%
- growth [2]: 78.8%
- growth [3]: 73.3%
- growth [4]: 68.5%
- growth [5]: 67.3%
- growth [6]: 94.6%
- growth [8]: 25.6%
- growth [9]: 122%

Compound: COc1ccc(/C=C2\CCc3ccccc3C2=O)cc1
- growth [1]: 90.3%
- growth [2]: 103%
- growth [3]: 98.1%
- growth [4]: 85.8%
- growth [5]: 102%
- growth [6]: 84.2%
- growth [8]: 91.5%
